Of roughly 7,900 targets only a part is listed; those with a hit were picked by preference. About 0.6% of all pairs of compound and target were hits. A number with no mark means an inactive call.

UniProt P18754, sequence (P18754 whole entry, looked up): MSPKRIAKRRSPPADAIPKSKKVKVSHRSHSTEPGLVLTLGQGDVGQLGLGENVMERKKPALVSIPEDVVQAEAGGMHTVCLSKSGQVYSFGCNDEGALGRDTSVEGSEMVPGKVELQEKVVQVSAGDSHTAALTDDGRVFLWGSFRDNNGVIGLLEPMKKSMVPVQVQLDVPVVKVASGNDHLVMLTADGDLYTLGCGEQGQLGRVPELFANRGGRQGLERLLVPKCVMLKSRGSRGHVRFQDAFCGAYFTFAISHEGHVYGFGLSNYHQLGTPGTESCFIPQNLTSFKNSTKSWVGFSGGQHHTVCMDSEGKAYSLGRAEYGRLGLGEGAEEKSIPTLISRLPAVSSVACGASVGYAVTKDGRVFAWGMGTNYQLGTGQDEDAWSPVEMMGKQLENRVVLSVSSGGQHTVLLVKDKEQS
UniProt Q7L4I2, sequence (Q7L4I2 whole entry, looked up): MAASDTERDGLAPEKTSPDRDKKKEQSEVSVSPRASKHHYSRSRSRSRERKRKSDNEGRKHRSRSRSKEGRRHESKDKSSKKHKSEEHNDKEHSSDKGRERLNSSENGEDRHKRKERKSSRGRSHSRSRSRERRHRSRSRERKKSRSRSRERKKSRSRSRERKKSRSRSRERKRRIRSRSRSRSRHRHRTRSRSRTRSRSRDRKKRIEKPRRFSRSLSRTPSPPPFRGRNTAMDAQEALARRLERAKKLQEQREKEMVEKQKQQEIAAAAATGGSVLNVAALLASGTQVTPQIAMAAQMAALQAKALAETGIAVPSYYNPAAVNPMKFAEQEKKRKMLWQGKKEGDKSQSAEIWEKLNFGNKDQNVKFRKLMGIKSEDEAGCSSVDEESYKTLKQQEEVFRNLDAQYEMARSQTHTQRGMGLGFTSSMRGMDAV
UniProt P52306, sequence (P52306 whole entry, looked up): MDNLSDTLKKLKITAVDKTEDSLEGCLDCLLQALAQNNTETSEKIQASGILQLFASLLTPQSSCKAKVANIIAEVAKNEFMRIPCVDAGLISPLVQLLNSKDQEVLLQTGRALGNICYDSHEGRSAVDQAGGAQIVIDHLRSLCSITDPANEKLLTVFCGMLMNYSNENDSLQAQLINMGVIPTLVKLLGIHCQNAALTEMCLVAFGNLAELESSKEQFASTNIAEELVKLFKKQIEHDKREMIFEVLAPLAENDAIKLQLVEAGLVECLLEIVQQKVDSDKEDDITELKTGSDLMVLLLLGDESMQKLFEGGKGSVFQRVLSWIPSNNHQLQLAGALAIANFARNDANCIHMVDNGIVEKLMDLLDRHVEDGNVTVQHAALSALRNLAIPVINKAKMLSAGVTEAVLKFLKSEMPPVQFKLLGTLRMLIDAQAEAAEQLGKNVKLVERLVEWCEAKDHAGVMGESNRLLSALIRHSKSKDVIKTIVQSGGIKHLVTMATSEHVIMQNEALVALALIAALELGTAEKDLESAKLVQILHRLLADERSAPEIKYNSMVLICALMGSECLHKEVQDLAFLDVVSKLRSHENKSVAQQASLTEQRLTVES
UniProt Q14493, sequence (Q14493 whole entry, looked up): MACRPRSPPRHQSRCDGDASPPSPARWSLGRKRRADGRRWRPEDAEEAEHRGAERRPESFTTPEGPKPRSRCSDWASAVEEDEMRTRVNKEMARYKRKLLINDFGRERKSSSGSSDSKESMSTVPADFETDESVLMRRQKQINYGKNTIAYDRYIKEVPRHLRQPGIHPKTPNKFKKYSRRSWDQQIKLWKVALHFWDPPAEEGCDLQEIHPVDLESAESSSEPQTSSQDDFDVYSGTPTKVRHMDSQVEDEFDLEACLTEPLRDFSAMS
UniProt Q8IZQ5, sequence (Q8IZQ5 whole entry, looked up): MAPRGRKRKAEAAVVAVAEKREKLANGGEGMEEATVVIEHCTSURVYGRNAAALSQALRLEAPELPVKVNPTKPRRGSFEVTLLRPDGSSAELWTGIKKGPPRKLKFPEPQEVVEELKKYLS
UniProt Q8IZV5, sequence (Q8IZV5 whole entry, looked up): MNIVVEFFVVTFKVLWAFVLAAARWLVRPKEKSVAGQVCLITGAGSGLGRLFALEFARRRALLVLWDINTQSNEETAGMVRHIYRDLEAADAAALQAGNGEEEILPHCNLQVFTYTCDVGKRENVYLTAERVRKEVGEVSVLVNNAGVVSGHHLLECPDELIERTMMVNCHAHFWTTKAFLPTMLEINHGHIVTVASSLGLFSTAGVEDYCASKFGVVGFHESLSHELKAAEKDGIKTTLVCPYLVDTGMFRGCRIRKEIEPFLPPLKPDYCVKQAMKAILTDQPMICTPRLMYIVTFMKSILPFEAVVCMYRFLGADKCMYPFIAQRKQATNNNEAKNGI
UniProt Q9H6H4, sequence (Q9H6H4 whole entry, looked up): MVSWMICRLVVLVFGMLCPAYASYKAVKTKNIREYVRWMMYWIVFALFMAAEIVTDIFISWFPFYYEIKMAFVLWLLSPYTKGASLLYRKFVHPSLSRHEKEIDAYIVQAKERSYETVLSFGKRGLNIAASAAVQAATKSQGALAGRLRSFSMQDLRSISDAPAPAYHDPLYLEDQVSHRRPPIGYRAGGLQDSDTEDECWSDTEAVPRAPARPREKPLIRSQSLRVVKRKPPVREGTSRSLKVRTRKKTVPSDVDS
UniProt Q9NR46, sequence (Q9NR46 whole entry, looked up): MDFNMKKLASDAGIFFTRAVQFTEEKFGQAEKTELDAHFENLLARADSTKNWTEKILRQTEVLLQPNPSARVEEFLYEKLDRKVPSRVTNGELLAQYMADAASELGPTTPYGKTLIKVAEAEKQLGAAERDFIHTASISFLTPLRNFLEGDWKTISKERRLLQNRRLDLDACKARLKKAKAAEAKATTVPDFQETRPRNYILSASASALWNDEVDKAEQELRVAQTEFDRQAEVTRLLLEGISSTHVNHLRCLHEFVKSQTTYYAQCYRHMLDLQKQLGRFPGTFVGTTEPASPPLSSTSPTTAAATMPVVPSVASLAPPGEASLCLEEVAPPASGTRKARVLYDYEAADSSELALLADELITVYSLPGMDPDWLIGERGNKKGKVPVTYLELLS
UniProt A1X283, sequence (A1X283 whole entry, looked up): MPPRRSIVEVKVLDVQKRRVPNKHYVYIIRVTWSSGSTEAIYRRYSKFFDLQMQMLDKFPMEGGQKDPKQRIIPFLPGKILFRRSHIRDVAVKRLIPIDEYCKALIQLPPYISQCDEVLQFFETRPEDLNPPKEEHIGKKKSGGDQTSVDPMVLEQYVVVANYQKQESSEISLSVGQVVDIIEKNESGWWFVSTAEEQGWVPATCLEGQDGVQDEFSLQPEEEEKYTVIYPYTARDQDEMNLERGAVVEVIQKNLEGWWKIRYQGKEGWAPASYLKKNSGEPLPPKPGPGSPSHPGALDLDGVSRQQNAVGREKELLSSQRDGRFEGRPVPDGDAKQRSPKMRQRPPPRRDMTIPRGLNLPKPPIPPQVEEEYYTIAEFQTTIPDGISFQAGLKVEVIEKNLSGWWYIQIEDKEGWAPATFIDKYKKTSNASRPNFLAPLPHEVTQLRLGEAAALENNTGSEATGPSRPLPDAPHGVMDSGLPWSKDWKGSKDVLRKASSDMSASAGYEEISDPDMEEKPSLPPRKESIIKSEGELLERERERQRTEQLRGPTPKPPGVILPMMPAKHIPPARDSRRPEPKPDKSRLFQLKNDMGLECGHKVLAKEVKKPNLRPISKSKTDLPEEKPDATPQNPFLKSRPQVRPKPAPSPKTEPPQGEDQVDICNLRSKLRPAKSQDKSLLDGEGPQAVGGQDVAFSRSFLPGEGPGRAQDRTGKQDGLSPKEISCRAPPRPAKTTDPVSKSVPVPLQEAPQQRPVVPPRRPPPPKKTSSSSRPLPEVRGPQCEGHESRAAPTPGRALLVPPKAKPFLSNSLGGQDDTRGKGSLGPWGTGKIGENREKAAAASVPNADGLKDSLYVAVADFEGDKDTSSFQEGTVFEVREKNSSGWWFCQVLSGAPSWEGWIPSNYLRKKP
UniProt Q15050, sequence (Q15050 whole entry, looked up): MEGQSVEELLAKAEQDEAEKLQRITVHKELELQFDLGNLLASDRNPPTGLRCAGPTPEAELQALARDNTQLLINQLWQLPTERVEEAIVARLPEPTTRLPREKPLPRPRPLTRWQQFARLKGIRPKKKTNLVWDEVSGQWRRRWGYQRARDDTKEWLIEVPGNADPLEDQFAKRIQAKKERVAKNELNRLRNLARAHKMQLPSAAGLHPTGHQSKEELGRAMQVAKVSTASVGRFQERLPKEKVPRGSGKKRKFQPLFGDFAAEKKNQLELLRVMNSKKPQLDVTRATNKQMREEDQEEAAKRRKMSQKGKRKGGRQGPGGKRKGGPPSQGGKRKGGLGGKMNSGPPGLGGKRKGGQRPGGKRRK
UniProt Q6NUM9, sequence (Q6NUM9 whole entry, looked up): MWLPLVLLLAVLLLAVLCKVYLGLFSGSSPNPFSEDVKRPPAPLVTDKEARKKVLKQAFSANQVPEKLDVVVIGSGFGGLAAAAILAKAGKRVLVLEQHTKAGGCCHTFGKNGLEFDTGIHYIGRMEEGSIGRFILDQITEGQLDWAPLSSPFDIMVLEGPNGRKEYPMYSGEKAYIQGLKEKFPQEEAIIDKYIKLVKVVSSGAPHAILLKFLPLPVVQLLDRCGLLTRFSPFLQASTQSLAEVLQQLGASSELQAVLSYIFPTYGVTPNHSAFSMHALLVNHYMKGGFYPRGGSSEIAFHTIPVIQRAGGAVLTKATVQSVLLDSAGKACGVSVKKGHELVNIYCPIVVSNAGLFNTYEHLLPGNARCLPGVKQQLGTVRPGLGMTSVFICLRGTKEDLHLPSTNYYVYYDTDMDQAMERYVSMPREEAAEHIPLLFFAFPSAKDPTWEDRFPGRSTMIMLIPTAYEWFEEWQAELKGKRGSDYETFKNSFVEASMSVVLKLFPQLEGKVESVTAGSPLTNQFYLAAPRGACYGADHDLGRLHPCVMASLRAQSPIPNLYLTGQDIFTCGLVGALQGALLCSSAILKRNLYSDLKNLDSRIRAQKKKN
UniProt P61586, sequence (P61586 whole entry, looked up): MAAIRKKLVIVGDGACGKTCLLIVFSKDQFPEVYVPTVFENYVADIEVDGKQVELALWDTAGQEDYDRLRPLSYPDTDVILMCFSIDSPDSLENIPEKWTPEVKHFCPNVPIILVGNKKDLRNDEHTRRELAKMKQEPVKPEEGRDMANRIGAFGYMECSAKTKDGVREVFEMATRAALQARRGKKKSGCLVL

Compound in this assay: c1cn2cc(-c3ccc4cn[nH]c4c3)nc(Nc3ccc(N4CCOCC4)cc3)c2n1 [entospletinib]
Put plainly: log2 fold change, soluble protein after heating vs DMSO (PISA); higher = thermal stabilisation; K562 cells, 10 uM, 30 min; active = over 0.2 and 3.5 SD of the protein, either way, in both replicates (recomputed). The method, boiled down: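 K562 cells at 2×10^6 cells/mL were given 10 μM compound for 30 min. Aliquots then went through 3 min of heating across 48°C-58°C, were pooled, and were extracted in PBS with 0.5% NP-40 at 4°C, and the supernatant after 21,000xg for 90 min was quantified by TMTpro 16plex LC-MS/MS with channel sums equalised. Thermal stability relative to control samples, from duplicates, is given as log2 fold change.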
As to SLBP (UniProt Q14493), the log2 fold change was -0.101.

With SELENOH (UniProt Q8IZQ5), the log2 fold change was -0.143.

For RARS2 (UniProt Q5T160), the log2 fold change is 0.

Consider RHOA (UniProt P61586), for which the log2 fold change is 0.054.

Consider REEP4 (UniProt Q9H6H4), for which the log2 fold change is 0.055.

With SCAF11 (UniProt Q99590), the log2 fold change is 0.185.

SAFB2 (UniProt Q14151): the log2 fold change is 0.05.

Consider RPS9 (UniProt P46781), for which the log2 fold change was 0.042.

As to RNPS1 (UniProt Q15287), the log2 fold change was 0.064.

Regarding RTN4IP1 (UniProt Q8WWV3), the log2 fold change is -0.003.

As for RAP1GDS1 isoform 5 (UniProt P52306), the log2 fold change is -0.025.

For the target RBM22 (UniProt Q9NW64), the log2 fold change is -0.015.

For RSRC2 (UniProt Q7L4I2), the log2 fold change is 0.019.

Turning to RRS1 (UniProt Q15050), the log2 fold change was 0.066.

RAB3GAP2 (UniProt Q9H2M9): the log2 fold change is 0.091.

Consider SLC19A1 (UniProt P41440), for which the log2 fold change is -0.121.

For SH3GLB2 (UniProt Q9NR46), the log2 fold change is 0.034.

RABGAP1L isoform 3 (UniProt Q5R372): the log2 fold change is -0.021.

On to RNPEP (UniProt Q9H4A4), for which the log2 fold change is 0.004.

RCC1 isoform 2 (UniProt P18754): the log2 fold change is -0.022.

Turning to RNF185 (UniProt Q96GF1), the log2 fold change was 0.128.

RETSAT (UniProt Q6NUM9): the log2 fold change was -0.006.

Turning to SIRT2 (UniProt Q8IXJ6), the log2 fold change was -0.047.

In the case of RECQL (UniProt P46063), the log2 fold change was 0.012.

With RBM27 (UniProt Q9P2N5), the log2 fold change was 0.054.

For SH3PXD2B (UniProt A1X283), the log2 fold change is -0.131.

Regarding RAVER1 (UniProt E9PAU2), the log2 fold change was 0.073.

RGS10 (UniProt O43665): the log2 fold change was -0.006.

In the case of RAB5IF isoform 5 (UniProt Q9BUV8), the log2 fold change is -0.086.

Consider SDHAF4 (UniProt Q5VUM1), for which the log2 fold change is -0.018.

Regarding RDH10 (UniProt Q8IZV5), the log2 fold change was 0.03.

RAD50, A0A494C0Y7: the log2 fold change is -0.108.

Turning to RNF41 (UniProt Q9H4P4), the log2 fold change was 0.044.

Take SART3, A0A499FI31: the log2 fold change was 0.023.

Take RPS3 (UniProt P23396): the log2 fold change is 0.063.

Take SEC31A (UniProt O94979): the log2 fold change was -0.119.

On to SLC12A5 (UniProt Q9H2X9), for which the log2 fold change was -0.081.

Turning to SEMG2 (UniProt Q02383), the log2 fold change is -0.048.

These data come from the supplement of paper PMC10849652.
